Bioassay records as filed in PubChem BioAssay.
Sampled rows, rich in hits. Any-hit rate of the full collection: about 27%.
CYP2C9 inhib – human CYP2C9 inhibition; 20% of 96,000 active; P11712; inhibition, % at 5 µM; CYP2C9 Supersomes, luciferin-H conversion, luminescence;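 active means blocking of liver enzyme CYP2C9 beyond about 50% at 5 µM, limit read from the data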
Target sequence (P11712 whole entry, looked up): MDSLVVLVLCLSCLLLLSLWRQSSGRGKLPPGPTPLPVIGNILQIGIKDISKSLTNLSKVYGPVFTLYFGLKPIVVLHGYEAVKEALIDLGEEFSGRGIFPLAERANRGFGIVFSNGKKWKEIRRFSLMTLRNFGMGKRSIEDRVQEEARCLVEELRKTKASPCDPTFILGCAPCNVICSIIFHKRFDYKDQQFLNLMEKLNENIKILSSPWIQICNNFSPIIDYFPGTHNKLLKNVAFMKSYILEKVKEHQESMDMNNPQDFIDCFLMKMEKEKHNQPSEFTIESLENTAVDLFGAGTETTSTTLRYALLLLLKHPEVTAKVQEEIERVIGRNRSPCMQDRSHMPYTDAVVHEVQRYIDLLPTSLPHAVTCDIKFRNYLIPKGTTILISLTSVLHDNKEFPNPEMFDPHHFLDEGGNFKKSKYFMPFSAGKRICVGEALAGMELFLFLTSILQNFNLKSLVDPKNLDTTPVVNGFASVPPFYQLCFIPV
EphB4 ephrin blk – EphB4-ephrin-B2 interaction antagonism | P54760 | EphB4 LBD / TNYL-RAW-Alexa532 peptide, fluorescence polarization | inhibition, % at 7 µM | 0.15% of 97,000 active | AID 720;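 active means inhibition above the screen-wide mean inhibition plus 3 SD, cut at about 15% in these data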;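 further: 0% = DMSO wells and 100% = excess unlabeled TNYL-RAW peptide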
CYP2C19 inhib – human CYP2C19 inhibition; P33261; CYP2C19 Supersomes, luciferin-H EGE luminescence, 30 min; 21% of 96,000 active; inhibition, % at 5 µM;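 active means CYP2C19 inhibition above a set limit at 5 µM in the primary screen, cut at about 50% in these data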;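 further: plate controls were negative control wells for no effect and 2.5 mM tranylcypromine positive control for full effect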
CYP2C9 act – activators of human CYP2C9 | recombinant CYP2C9, luciferin-H conversion, luminescence; active compounds read high; factor 1 = untreated enzyme, 0 = blocked | 1.4% of 96,000 active | activation factor at 5 µM | AID 1024 | P11712;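 active means activation factor of 2 or more for CYP2C9 at a 5 µM dose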;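 further: 0 = sulfaphenazole-blocked wells and 1 = vehicle-only wells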
CYP2C19 activ – cytochrome P450 2C19 (human) activation. P33261. recombinant CYP2C19, luciferin-H EGE luminescence; active compounds read high; 0 = fully inhibited enzyme, 1 = untreated enzyme. activation factor at 5 µM. 96,000 tested, under 10 active. AID 1025;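 active means activation factor of at least 2 at 5 µM in the primary screen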;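 further: 0 = wells with 2.5 mM tranylcypromine and 1 = vehicle-only wells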
Starred values were filed as active, the others as inactive; nt = not tested or not shown.

SMILES | CYP2C9 inhib | EphB4 ephrin blk | CYP2C19 inhib | CYP2C9 act | CYP2C19 activ
CCCOC(=O)c1ccc(OC(=O)c2ccco2)cc1 | -96.9 | -1.8 | 11.8 | 2* | 0.9
C=CCn1c(SCC(=O)Nc2ccccc2CC)nnc1-c1ccncc1 | 48.2 | -1.9 | 91.1* | 0.5 | 0.1
CS(=O)(=O)N(CC(=O)Nc1cccc(F)c1)c1cccc([N+](=O)[O-])c1 | 60.6* | 8.9 | 25.6 | 0.4 | 0.7
CC1CN=C(N(C(=O)Nc2ccccc2)c2ccc(F)cc2)S1 (stereo not drawn) | 76.1* | 6.4 | 75.9* | 0.2 | 0.2
COC(=O)c1cccc(S(=O)(=O)N(Cc2ccco2)Cc2cc3ccc(OC)cc3[nH]c2=O)c1 | 51.5* | 4.4 | 19.4 | 0.5 | 0.8
COC1(OC)N=C(N)C2(C#N)C(c3ccccc3)NC(C)=CC12C#N (stereo not drawn) | -2.5 | 3.4 | 3.0 | 1 | 1
Cc1ccc(C)c(OCCCCn2ccnc2)c1 | 92.7* | -3.1 | 98.1* | 0.1 | 0
CC(=O)NCCn1c(SCc2cc(F)ccc2F)nc2ccccc2c1=O | 99.2* | 3.6 | 76.2* | 0 | 0.2
COC(=O)c1cccc(NC2CC(=O)N(c3ccc(OC)c(OC)c3)C2=O)c1 (stereo not drawn) | 10.1 | nt | 53.1* | 0.9 | 0.5
COc1cccc(N2CCN(Cc3ccsc3)CC2)c1 | 50.4* | -1.0 | 90.7* | 0.5 | 0.1
CCOC(=O)c1cnc(SC)nc1Oc1cccc(NC(=O)c2ccc(C)cc2)c1 | 39.5 | 2.6 | 3.1 | 0.6 | 1
Cc1ccccc1C(=O)Nc1ccccc1 | -15.9 | -4.5 | -8.4 | 1.2 | 1.1
Cc1csc(NC(=O)CSc2nc3ccccc3s2)n1 | -1.1 | 2.6 | 28.8 | 1 | 0.7
CCC(C)NC(=O)CNS(=O)(=O)c1ccc(C)cc1 (stereo not drawn) | nt | -5.0 | nt | nt | nt
N#CCCSCc1ccc(C(=O)O)o1 | 31.5 | -8.8 | -8.5 | 0.7 | 1.1
CCN(CC)CCCNc1oc(-c2ccc(OC)c(OC)c2)nc1C#N | -6.8 | 0.0 | 9.0 | 1.1 | 0.9
CCn1c(=O)cc(SCC(=O)Nc2cccnc2)c2ccccc21 | -144.5 | 5.2 | -12.7 | 2.4* | 1.1
O=C(OCc1ccccc1)c1cn(-c2ccccc2)nc1-c1ccncc1 | 42.3 | -0.2 | 51.7* | 0.6 | 0.5
CC(C)(C)C(=O)Nc1cccc(-c2nc3ccccc3[nH]2)c1 | 85.4* | 0.1 | 53.0* | 0.1 | 0.5
Cc1cccc(-c2cc3nc(C)cc(NCCCn4ccnc4)n3n2)c1 | 95.6* | 2.4 | 93.0* | 0 | 0.1
Cc1cccc(-n2c(O)c(C=NCCCN3CCOCC3)c3ccccc3c2=O)c1 | 5.4 | -1.9 | 15.9 | 0.9 | 0.8
COc1ccc(N2Cc3ccccc3C2)cc1Cl | 58.3* | -2.6 | 12.5 | 0.4 | 0.9
N#Cc1cc2c(nc1SCc1cccnc1)CCCCC2 | 49.7 | 0.9 | 80.0* | 0.5 | 0.2
CCOC(=O)N1CCN(C(=O)CN(Cc2ccc(Cl)cc2)S(C)(=O)=O)CC1 | 17.6 | -2.2 | 48.2 | 0.8 | 0.5
CC1CCN(S(=O)(=O)c2ccc(S(=O)(=O)NCC3COCCO3)cc2)CC1 (stereo not drawn) | 3.3 | -3.3 | 60.2* | 1 | 0.4
SMILES | CYP2C9 inhib | EphB4 ephrin blk | CYP2C19 inhib | CYP2C9 act | CYP2C19 activ
Cn1c(/N=C/c2cc(Cl)ccc2O)nc2ccccc21 | -6.9 | -0.7 | -7.8 | 1.1 | 1.1
COc1cccc(CNn2c(-c3cccc(C)c3)nc3ccccc3c2=O)c1O | 43.8 | -2.9 | 80.1* | 0.6 | 0.2
CNC(=O)Nc1ccc2snnc2c1 | 17.4 | -2.1 | 10.7 | 0.8 | 0.9
CCCCSc1nc(NCc2ccco2)c2c3c(sc2n1)COC(C)(C)C3 | 46.2 | 3.1 | 10.6 | 0.5 | 0.9
Cc1ccc(Cn2c(SCc3cccnc3)nc3c2c(=O)n(C)c(=O)n3C)cc1 | 30.3 | 3.0 | 14.5 | 0.7 | 0.9
COC(=O)c1ccc(CSc2ncnc3ccccc23)o1 | 45.9 | 1.8 | 69.8* | 0.5 | 0.3
Cc1cc2[nH]c(=O)c3ccccc3n2n1 | -2.0 | 3.0 | 0.3 | 1 | 1
O=C1OC(C(=O)Nc2nccs2)Cc2ccccc21 (stereo not drawn) | 40.0 | 3.9 | 43.7 | 0.6 | 0.6
Clc1ccc(-c2noc(COc3ccccc3)n2)cc1 | -7.7 | nt | 27.0 | 1.1 | 0.7
COc1ccc(Oc2c(C=O)c3ccccc3n2C)cc1 | -33.8 | -3.2 | 69.2* | 1.3 | 0.3
CCOc1ccc(C(c2c(C)[nH][nH]c2=O)c2c(C)[nH][nH]c2=O)cc1OC | 29.0 | 5.4 | 13.5 | 0.7 | 0.9
NC(=O)c1c(N)sc2c1CCCC2 | 22.5 | nt | 5.5 | 0.8 | 0.9
CCC(C)NS(=O)(=O)c1ccc(S(=O)(=O)N2CCCC3(CCCCC3)C2)cc1 (stereo not drawn) | 73.5* | 5.0 | 35.4 | 0.3 | 0.6
COc1ccc([N+](=O)[O-])cc1NC1CCCCC1 | 10.1 | 0.3 | 4.5 | 0.9 | 1
Cc1cc(=O)[nH]c(SCC2COC3(CCCCC3)O2)n1 (stereo not drawn) | -5.0 | -5.1 | -5.2 | 1.1 | 1.1
O=C1CCCCCN1C(=O)c1cccc(C(=O)N2CCCCCC2=O)c1 | 0.0 | -8.7 | 11.3 | 1 | 0.9
Cc1cccc(C)c1Nc1nc2ccccc2o1 | 64.3* | nt | 39.3 | 0.4 | 0.6
Cn1c(=O)oc2cc(S(=O)(=O)N3CCN(c4ccc(F)cc4)CC3)ccc21 | -19.9 | 1.2 | 17.8 | 1.2 | 0.8
COc1ccc(N/C(=C(/C(Cl)=C(Cl)Cl)[N+](=O)[O-])n2nnc3ccccc32)cc1 | 55.4* | 1.3 | -5.0 | 0.4 | 1.1
CN(C)CCn1c(NC(=O)c2ccc(Cl)cc2)nc2ccccc21 | 16.6 | -3.2 | 4.3 | 0.8 | 1
Cc1csc(NC(=O)CCCSc2nc3ccccc3s2)n1 | 52.0* | 4.9 | 87.5* | 0.5 | 0.1
CCc1ccc(C(=O)Nc2cc3c(cc2Cl)OCCCO3)cc1 | -117.4 | -4.8 | 7.2 | 2.2* | 0.9
COc1ccc(CCNC(=O)NC2CCCCC2)cc1OC | 0.7 | 1.2 | 81.6* | 1 | 0.2
CSCC[C@H](NC(=O)OC(C)(C)C)c1nnc(SCc2ccc(F)cc2)o1 | 78.4* | -4.5 | 88.1* | 0.2 | 0.1
COC(=O)COc1ccc(S(=O)(=O)N2CCOCC2)cc1C | -10.6 | -1.8 | 17.5 | 1.1 | 0.8
COC(=O)c1ccc(COc2ccc(C3C4=C(CCCC4=O)Nc4onc(C)c43)cc2)cc1 (stereo not drawn) | 67.8* | 3.2 | 16.6 | 0.3 | 0.8
CC(C)OC(=O)CSc1nnc(Cc2ccccc2)n1CC1CCCO1 (stereo not drawn) | 2.8 | 0.6 | 17.5 | 1 | 0.8
O=C(CSc1ncc(-c2ccc(F)cc2)[nH]1)N1CCCCC1 | -11.5 | -4.3 | 84.5* | 1.1 | 0.2
CCCc1nc2ccccc2c(=O)n1N | 3.8 | -0.1 | 4.7 | 1 | 1
